For six sequences, binding signal results are on record in publication PMC11006913.

Residue numbers refer to the chain shown, from its start.

Common to all, as to test: PBM; 200 nM protein, PBS
Settings in all cases: dsDNA, one strand shown

Test [1] concerns the target NKX2-5 (Homo sapiens, UniProt P52952 125-210, R139K).
Test [2] addresses T1, NKX2-4 (Homo sapiens, UniProt Q9H2Z4 175-261, P217L).
T1 sequence: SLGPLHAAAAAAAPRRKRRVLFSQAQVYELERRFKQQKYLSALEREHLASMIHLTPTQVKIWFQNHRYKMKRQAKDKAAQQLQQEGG

For test [3], the target named is T2, NKX2-4 (Homo sapiens, UniProt Q9H2Z4 175-261, T231S).
T2 sequence: T1 sequence with L43P, T57S

For test [4], the target named is T3, NKX2-4 (Homo sapiens, UniProt Q9H2Z4 175-261).
T3 sequence: T1 sequence with L43P

Test [5] has as its target T4, NKX2-6 (Homo sapiens, UniProt A6NCS4 118-204, R150C).
T4 sequence: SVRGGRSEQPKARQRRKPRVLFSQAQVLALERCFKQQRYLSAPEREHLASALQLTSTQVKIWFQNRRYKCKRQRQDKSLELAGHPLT

Test [6] addresses T5, NKX2-6 (Homo sapiens, UniProt A6NCS4 118-204).
T5 sequence: T4 sequence with C33R

The target of test [7] is T6, NKX2-4 (Homo sapiens, UniProt Q9H2Z4 175-261, R246Q).
T6 sequence: T1 sequence with L43P, R72Q

Test [8] deals with T7, NKX2-6 (Homo sapiens, UniProt A6NCS4 118-204, F151L).
T7 sequence: T4 sequence with C33R, F34L

Test [9] has as its target NKX3-2 (Homo sapiens, UniProt P78367 192-278, P234S).
In test [10] the target is NKX2-5 (Homo sapiens, UniProt P52952 125-210).
Test [11] concerns the target NKX3-2 (Homo sapiens, UniProt P78367 192-278).

NKX3-2 (Homo sapiens, UniProt P78367 192-278), sequence (P78367 192-278): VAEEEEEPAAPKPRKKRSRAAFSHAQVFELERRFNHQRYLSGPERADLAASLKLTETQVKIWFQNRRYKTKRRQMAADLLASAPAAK
NKX2-5 (Homo sapiens, UniProt P52952 125-210), sequence (P52952 125-210): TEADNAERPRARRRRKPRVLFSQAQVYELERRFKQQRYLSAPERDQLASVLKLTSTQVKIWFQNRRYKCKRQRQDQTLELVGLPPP
NKX2-5 (Homo sapiens, UniProt P52952 125-210, R139K), sequence (P52952 125-210 R139K): as the sequence (P52952 125-210) above, with R15K counted along it
NKX3-2 (Homo sapiens, UniProt P78367 192-278, P234S), sequence (P78367 192-278 P234S): as the sequence (P78367 192-278) above, with P43S counted along it

In the case of CACTTAAA, the binding signal was 13.1 upbm affinity estimate (log intensity, higher = more binding, comparable within an allelic series) with NKX2-5 [1]; 12.7 upbm affinity estimate (log intensity, higher = more binding, comparable within an allelic series) in the test with NKX2-4 [2]; 13.1 upbm affinity estimate (log intensity, higher = more binding, comparable within an allelic series) with NKX2-4 [3]; 12.6 upbm affinity estimate (log intensity, higher = more binding, comparable within an allelic series) with NKX2-4 [4]; 12 upbm affinity estimate (log intensity, higher = more binding, comparable within an allelic series) in the test with NKX2-6 [5]; 13.8 upbm affinity estimate (log intensity, higher = more binding, comparable within an allelic series) with NKX2-6 [6]. Moreover, the binding signal in the test with NKX2-4 [7] was 13.2 upbm affinity estimate (log intensity, higher = more binding, comparable within an allelic series); in the test with NKX2-6 [8] it was 11.4 upbm affinity estimate (log intensity, higher = more binding, comparable within an allelic series); with NKX3-2 [9], 12.7 upbm affinity estimate (log intensity, higher = more binding, comparable within an allelic series); with NKX2-5 [10], 13 upbm affinity estimate (log intensity, higher = more binding, comparable within an allelic series); with NKX3-2 [11] it was 12.8 upbm affinity estimate (log intensity, higher = more binding, comparable within an allelic series).
Consider AAGTACTC, for which the binding signal with NKX2-5 [1] was 12.7 upbm affinity estimate (log intensity, higher = more binding, comparable within an allelic series); with NKX2-4 [2] it was 12.7 upbm affinity estimate (log intensity, higher = more binding, comparable within an allelic series); with NKX2-4 [3] it was 13.1 upbm affinity estimate (log intensity, higher = more binding, comparable within an allelic series); with NKX2-4 [4], 12.6 upbm affinity estimate (log intensity, higher = more binding, comparable within an allelic series); with NKX2-6 [5], 11.8 upbm affinity estimate (log intensity, higher = more binding, comparable within an allelic series); in the test with NKX2-6 [6], 13.6 upbm affinity estimate (log intensity, higher = more binding, comparable within an allelic series). Moreover, the binding signal with NKX2-4 [7] was 13.2 upbm affinity estimate (log intensity, higher = more binding, comparable within an allelic series); in the test with NKX2-6 [8] it was 10.8 upbm affinity estimate (log intensity, higher = more binding, comparable within an allelic series); with NKX3-2 [9], 12.7 upbm affinity estimate (log intensity, higher = more binding, comparable within an allelic series); with NKX2-5 [10], 12.6 upbm affinity estimate (log intensity, higher = more binding, comparable within an allelic series); in the test with NKX3-2 [11], 12.8 upbm affinity estimate (log intensity, higher = more binding, comparable within an allelic series).
Regarding AGTACTTG, the binding signal with NKX2-5 [1] was 12.5 upbm affinity estimate (log intensity, higher = more binding, comparable within an allelic series); in the test with NKX2-4 [2], 12.5 upbm affinity estimate (log intensity, higher = more binding, comparable within an allelic series); with NKX2-4 [3], 12.9 upbm affinity estimate (log intensity, higher = more binding, comparable within an allelic series); with NKX2-4 [4] it was 12.4 upbm affinity estimate (log intensity, higher = more binding, comparable within an allelic series); in the test with NKX2-6 [5], 11.6 upbm affinity estimate (log intensity, higher = more binding, comparable within an allelic series); in the test with NKX2-6 [6] it was 13.5 upbm affinity estimate (log intensity, higher = more binding, comparable within an allelic series). The binding signal with NKX2-4 [7] is 13 upbm affinity estimate (log intensity, higher = more binding, comparable within an allelic series); with NKX2-6 [8], 10.8 upbm affinity estimate (log intensity, higher = more binding, comparable within an allelic series); with NKX2-5 [10], 12.3 upbm affinity estimate (log intensity, higher = more binding, comparable within an allelic series).
With AAGTGGTA, the binding signal is 12.5 upbm affinity estimate (log intensity, higher = more binding, comparable within an allelic series) with NKX2-5 [1]; 12.4 upbm affinity estimate (log intensity, higher = more binding, comparable within an allelic series) with NKX2-4 [2]; 12.9 upbm affinity estimate (log intensity, higher = more binding, comparable within an allelic series) with NKX2-4 [3]; 12.3 upbm affinity estimate (log intensity, higher = more binding, comparable within an allelic series) with NKX2-4 [4]; 11.9 upbm affinity estimate (log intensity, higher = more binding, comparable within an allelic series) with NKX2-6 [5]; 13.4 upbm affinity estimate (log intensity, higher = more binding, comparable within an allelic series) with NKX2-6 [6]. For the same sequence, the binding signal with NKX2-4 [7] is 12.9 upbm affinity estimate (log intensity, higher = more binding, comparable within an allelic series); with NKX2-6 [8], 10.7 upbm affinity estimate (log intensity, higher = more binding, comparable within an allelic series); in the test with NKX3-2 [9] it was 12.8 upbm affinity estimate (log intensity, higher = more binding, comparable within an allelic series); in the test with NKX2-5 [10], 12.5 upbm affinity estimate (log intensity, higher = more binding, comparable within an allelic series); in the test with NKX3-2 [11], 12.9 upbm affinity estimate (log intensity, higher = more binding, comparable within an allelic series).
With CCACTTAC, the binding signal with NKX2-5 [1] is 13 upbm affinity estimate (log intensity, higher = more binding, comparable within an allelic series); in the test with NKX2-4 [2], 12.6 upbm affinity estimate (log intensity, higher = more binding, comparable within an allelic series); with NKX2-4 [3] it was 12.9 upbm affinity estimate (log intensity, higher = more binding, comparable within an allelic series); with NKX2-4 [4], 12.4 upbm affinity estimate (log intensity, higher = more binding, comparable within an allelic series); with NKX2-6 [5], 12.2 upbm affinity estimate (log intensity, higher = more binding, comparable within an allelic series); with NKX2-6 [6], 13.7 upbm affinity estimate (log intensity, higher = more binding, comparable within an allelic series). Further, the binding signal was 13 upbm affinity estimate (log intensity, higher = more binding, comparable within an allelic series) with NKX2-4 [7]; 11 upbm affinity estimate (log intensity, higher = more binding, comparable within an allelic series) with NKX2-6 [8]; 13.2 upbm affinity estimate (log intensity, higher = more binding, comparable within an allelic series) with NKX3-2 [9]; 12.8 upbm affinity estimate (log intensity, higher = more binding, comparable within an allelic series) with NKX2-5 [10]; 13.3 upbm affinity estimate (log intensity, higher = more binding, comparable within an allelic series) with NKX3-2 [11].
With AAGTGGCT, the binding signal with NKX2-5 [1] was 12.5 upbm affinity estimate (log intensity, higher = more binding, comparable within an allelic series); with NKX2-4 [2] it was 12.5 upbm affinity estimate (log intensity, higher = more binding, comparable within an allelic series); with NKX2-4 [3] it was 12.9 upbm affinity estimate (log intensity, higher = more binding, comparable within an allelic series); with NKX2-4 [4], 12.4 upbm affinity estimate (log intensity, higher = more binding, comparable within an allelic series); in the test with NKX2-6 [5], 11.8 upbm affinity estimate (log intensity, higher = more binding, comparable within an allelic series); with NKX2-6 [6], 13.4 upbm affinity estimate (log intensity, higher = more binding, comparable within an allelic series). The binding signal in the test with NKX2-4 [7] was 13 upbm affinity estimate (log intensity, higher = more binding, comparable within an allelic series); with NKX2-6 [8], 10.6 upbm affinity estimate (log intensity, higher = more binding, comparable within an allelic series); with NKX3-2 [9], 12.8 upbm affinity estimate (log intensity, higher = more binding, comparable within an allelic series); with NKX2-5 [10] it was 12.4 upbm affinity estimate (log intensity, higher = more binding, comparable within an allelic series); with NKX3-2 [11], 12.9 upbm affinity estimate (log intensity, higher = more binding, comparable within an allelic series).
